Measured values as given in PubChem BioAssay (NCATS).
Values without a mark were called inactive. Records with an inconclusive call do not appear. A call without a number means that no potency is given here. Activity calls are given as the source filed them. Unless noted, calls come from the whole dose curve; as a rule, active = well fitted curve in the direction sought with a large enough effect; inconclusive = small, poorly fitted or top-dose-only effect, or another doubt; inactive = no such curve, though single readings can be large; an effect the other way counts as inactive or inconclusive.

Experiments:
[1] = biological target: Luciferin 4-monooxygenase (Photinus pyralis) (UniProt P08659); assay: Biochemical firefly luciferase enzyme assay for NPC (AID 624030);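 note: purified P. pyralis luciferase at 10 nM with luciferin and ATP substrate; series mostly up to about 59 µM; nearly all actives have a fitted effect of over 70% in size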
Method in brief: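 Purified P. pyralis luciferase at 10 nM in 50 mM Tris Acetate (final), luminescence read within 5 minutes of enzyme addition to compounds. Activity normalised to PTC124 versus DMSO; concentration-response curves classed by r2, magnitude and activity.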

[2] = test system: Zika virus NS2B-NS3 protease; assay: Primary screen GU AMC qHTS for Zika virus inhibitors (AID 1347154); note: nearly all actives have a fitted effect of over 70% in size
Method in brief: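 Unlinked Zika NS2B hydrophilic domain–NS3 protease complex at 25 nM in 10 mM Tris-HCl pH 8.0, 0.01% Tween 20, with an AMC peptide substrate. Fluorescence change (340/450 nm) over 15 min at room temperature, normalized to controls, fitted to 4-parameter Hill.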

[3] = Primary qHTS for small molecule stabilizers of the endoplasmic reticulum resident proteome: Secreted ER Calcium Modulated Protein (SERCaMP) assay (AID 1508630)
Method in brief: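 GLuc-SERCaMP-expressing SH-SY5Y cells, pretreated 16 h with compound, are challenged with thapsigargin to empty ER calcium stores; after 4 h, coelenterazine is added directly to the medium and luminescence is imaged.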

[4] = biological target: Glucocorticoid receptor (Homo sapiens) (UniProt P04150); assay: GR-GFP Redistribution (AID 450;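 active = compounds whose dose series gives a full or clear partial fitted curve of increased nuclear translocation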; note: potency is the fitted concentration of half-maximal effect); settings: U2OS GR-GFP nuclear translocation, laser cytometry, 2 h
[5] = biological target: Glucocorticoid receptor (Homo sapiens) (UniProt P04150); assay: GR-EFC Redistribution (AID 451; calls by dose curve; note: potency is the fitted concentration of half-maximal effect); settings: CHO-K1 GR-EFC translocation, beta-gal luminescence, 2 h
Method in brief: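 CHO-K1 cells expressing nuclear EA and GR-ED fragments of b-gal; compounds titrated up to 46 uM final, 2 h at 37 C. GR nuclear translocation read as complemented b-gal luminescence after 1 h RT detection.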

[6] = biological target: Mitogen-activated protein kinase 10 (Mus musculus) (UniProt Q61831); assay: JNK3 AlphaScreen Assay (AID 530; active = well fitted curve in either direction with a large enough effect, not every such curve was filed as active;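 note: kinase came from lysate of stimulated human HepG2 cells; signal reports phosphorylation of biotinylated GST-cJun 1-79 at Ser73 with 10 µM ATP; series mostly up to about 57 µM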)
Method in brief: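 Pre-activated (IL-1β/TNFα) JNK3 in HepG2 lysates phosphorylates biotin-GST-cJun(1-79), 10 uM ATP; anti-phospho-cJun(Ser73) AlphaScreen read at room temperature, pH 7.6 Tris buffer. Compounds pre-incubated 15 min as titrations.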

[7] = biological target: 3',5'-cyclic-AMP phosphodiesterase 4B (Homo sapiens) (UniProt Q07343); assay: qHTS Assay for Inhibitors of PDE-IV (AID 607; active = well fitted activation curve with a large enough effect in the main read-out, with a control signal flat, not every such curve was filed as active)
Method in brief: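 Live HEK293 cells with a modified cyclic nucleotide-gated (CNG) channel report intracellular cAMP via membrane-potential dye fluorescence (ex 535/em 590 nm). Endogenous PDE-IV was targeted. Compounds were tested at up to 22.9 uM final; RO 20-1724 100 uM served as control.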

[8] = biological target: Cytochrome P450 2C9 (Homo sapiens) (UniProt P11712); assay: qHTS Assay for Inhibitors and Substrates of Cytochrome P450 2C9 (AID 883); note: potency is the fitted concentration of half-maximal effect; nearly all actives have a fitted effect of over 60% in size
Method in brief: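 Signal: luciferase luminescence reporting luciferin produced by CYP2C9. Conditions: 10nM enzyme, Luciferin-H 100uM at KM, 25mM KPO4, 37C, 60 min NADPH-driven reaction. Reference: 57uM sulphaphenazole as 100% inhibition.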

[9] = biological target: Cytochrome P450 3A4 (Homo sapiens) (UniProt P08684); assay: qHTS Assay for Activators of Cytochrome P450 3A4 (AID 885); note: nearly all actives have a fitted effect of over 65% in size
Method in brief: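 Quantitative HTS format: compounds preincubated with 20nM human CYP3A4 and Luciferin-PPXE substrate at KM, reaction started by NADPH regeneration, stopped after 60 min, luciferase luminescence read 20 min later.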

[10] = biological target: Ubiquitin carboxyl-terminal hydrolase 1 (Homo sapiens) (UniProt O94782); assay: Inhibitors of USP1/UAF1: Pilot qHTS (AID 504865);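 note: rhodamine fluorescence freed from ubiquitin-rhodamine substrate followed over time; top concentration of the series differs between compounds; nearly all actives have a fitted effect of over 35% in size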
Method in brief: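 Enzyme-free wells gave the negative control, while test wells held 1nM USP1/UAF1 preincubated with compound for 15 min at room temperature. Ub-Rho at 150nM final started the reaction, and fluorescence at 480/540 nm was recorded kinetically.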

[11] = biological target: DNA dC->dU-editing enzyme APOBEC-3G (Homo sapiens) (UniProt Q9HC16); assay: qHTS for inhibitors of Vif-A3G interactions: Validation (AID 588379)
Method in brief: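 HeLa cells stably expressing Vif and A3G-eYFP, 700 cells/well, incubated overnight at 37 deg C, then exposed to compound overnight at 37 deg C. Inhibition of Vif-mediated degradation read as increased yellow fluorescence (Ex 488/Em 500-530) by laser-scanning cytometry.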

[12] = Cell Viability qHTS for small molecule stabilizers of the endoplasmic reticulum resident proteome (AID 1508629); settings: cell viability counter-screen, 100 nM thapsigargin for final 4 h;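 note: human SH-SY5Y neuroblastoma cells carrying the GLuc-SERCaMP reporter; compound exposure about 46 h in total before the viability read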
[13] = biological target: Cytochrome P450 1A2 (Homo sapiens) (UniProt P05177); assay: p450-cyp1a2 (AID 410; calls by dose curve; note: potency is the fitted concentration of half-maximal effect)
Method in brief: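 20nM CYP1A2 with 100uM Luciferin-ME (at Km) in 100mM KPO4; compound preincubated 10 min, NADPH regeneration added, 60 min at room temperature. Luciferin quantified by luminescence after detection reagent; normalized to 57 uM furafylline.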

[14] = biological target: Cytochrome P450 2D6 (Homo sapiens) (UniProt P10635); assay: qHTS Assay for Inhibitors and Substrates of Cytochrome P450 2D6 (AID 891); note: potency is the fitted concentration of half-maximal effect; nearly all actives have a fitted effect of over 60% in size
Method in brief: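 Human CYP2D6 (5 nM) with 30 uM Luciferin-ME EGE (at Km) in 100 mM KPO4, compound preincubated 10 min, then NADPH regeneration system for 60 min at room temperature. Luciferin read by luminescence; normalized to 1.43 uM quinidine.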

[15] = biological target: Cytochrome P450 2C19 (Homo sapiens) (UniProt P33261); assay: qHTS Assay for Inhibitors and Substrates of Cytochrome P450 2C19 (AID 899); note: potency is the fitted concentration of half-maximal effect; nearly all actives have a fitted effect of over 60% in size
Method in brief: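 Signal comes from luciferase acting on luciferin released by CYP2C19-mediated hydroxylation of Luciferin-H EGE, 10uM (KM). Assay mix: 5nM enzyme, 50mM KPO4; 60 min at 37C with NADPH regeneration. Data normalized against 57uM ketoconazole.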

[16] = Counterscreen qHTS for small molecule stabilizers of the endoplasmic reticulum resident proteome: GLuc-NoTag assay (AID 1508627); note: potency is the fitted concentration of half-maximal effect
Method in brief: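 SH-SY5Y cells stably expressing constitutively secreted GLuc without SERCaMP tag, exposed to compound for 19 hr, then to 100 nM thapsigargin for 4 hr at 37C. Medium luciferase was read by coelenterazine luminescence without lysis.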

Chain of Glucocorticoid receptor (Homo sapiens) (P04150 whole entry, looked up, the tested form may be a part): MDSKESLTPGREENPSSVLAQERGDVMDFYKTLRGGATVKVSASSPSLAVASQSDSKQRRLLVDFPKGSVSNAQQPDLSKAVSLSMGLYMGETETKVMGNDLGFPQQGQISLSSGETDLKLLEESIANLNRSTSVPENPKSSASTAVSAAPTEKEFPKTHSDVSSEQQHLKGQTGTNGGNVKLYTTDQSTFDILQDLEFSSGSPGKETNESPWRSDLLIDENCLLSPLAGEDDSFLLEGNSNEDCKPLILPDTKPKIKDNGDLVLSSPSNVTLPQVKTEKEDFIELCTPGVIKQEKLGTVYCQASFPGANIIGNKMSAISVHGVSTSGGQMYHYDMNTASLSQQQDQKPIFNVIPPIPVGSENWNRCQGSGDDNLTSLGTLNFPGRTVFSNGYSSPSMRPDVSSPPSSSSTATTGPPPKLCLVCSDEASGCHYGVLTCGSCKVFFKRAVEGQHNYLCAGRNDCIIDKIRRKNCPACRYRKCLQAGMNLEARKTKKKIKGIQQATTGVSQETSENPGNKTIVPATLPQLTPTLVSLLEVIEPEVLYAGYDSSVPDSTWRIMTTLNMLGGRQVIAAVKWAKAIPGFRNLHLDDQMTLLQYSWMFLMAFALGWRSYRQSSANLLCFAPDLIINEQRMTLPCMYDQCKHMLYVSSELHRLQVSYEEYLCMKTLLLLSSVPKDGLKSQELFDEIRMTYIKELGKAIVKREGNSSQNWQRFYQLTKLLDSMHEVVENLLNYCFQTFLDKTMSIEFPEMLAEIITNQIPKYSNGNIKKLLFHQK
Chain of Cytochrome P450 3A4 (Homo sapiens) (P08684 whole entry, looked up): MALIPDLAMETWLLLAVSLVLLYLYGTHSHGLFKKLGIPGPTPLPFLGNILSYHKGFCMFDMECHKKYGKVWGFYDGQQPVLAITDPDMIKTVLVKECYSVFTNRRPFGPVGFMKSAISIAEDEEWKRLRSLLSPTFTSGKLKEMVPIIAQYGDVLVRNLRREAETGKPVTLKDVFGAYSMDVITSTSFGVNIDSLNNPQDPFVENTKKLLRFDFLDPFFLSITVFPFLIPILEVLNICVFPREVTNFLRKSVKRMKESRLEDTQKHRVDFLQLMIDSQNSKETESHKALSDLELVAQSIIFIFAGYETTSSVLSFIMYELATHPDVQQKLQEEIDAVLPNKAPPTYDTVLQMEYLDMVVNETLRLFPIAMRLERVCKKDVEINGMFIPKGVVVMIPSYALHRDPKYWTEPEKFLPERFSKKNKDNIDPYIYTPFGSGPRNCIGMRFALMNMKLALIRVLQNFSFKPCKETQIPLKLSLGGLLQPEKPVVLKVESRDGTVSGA
Chain of Ubiquitin carboxyl-terminal hydrolase 1 (Homo sapiens) (O94782 whole entry, looked up): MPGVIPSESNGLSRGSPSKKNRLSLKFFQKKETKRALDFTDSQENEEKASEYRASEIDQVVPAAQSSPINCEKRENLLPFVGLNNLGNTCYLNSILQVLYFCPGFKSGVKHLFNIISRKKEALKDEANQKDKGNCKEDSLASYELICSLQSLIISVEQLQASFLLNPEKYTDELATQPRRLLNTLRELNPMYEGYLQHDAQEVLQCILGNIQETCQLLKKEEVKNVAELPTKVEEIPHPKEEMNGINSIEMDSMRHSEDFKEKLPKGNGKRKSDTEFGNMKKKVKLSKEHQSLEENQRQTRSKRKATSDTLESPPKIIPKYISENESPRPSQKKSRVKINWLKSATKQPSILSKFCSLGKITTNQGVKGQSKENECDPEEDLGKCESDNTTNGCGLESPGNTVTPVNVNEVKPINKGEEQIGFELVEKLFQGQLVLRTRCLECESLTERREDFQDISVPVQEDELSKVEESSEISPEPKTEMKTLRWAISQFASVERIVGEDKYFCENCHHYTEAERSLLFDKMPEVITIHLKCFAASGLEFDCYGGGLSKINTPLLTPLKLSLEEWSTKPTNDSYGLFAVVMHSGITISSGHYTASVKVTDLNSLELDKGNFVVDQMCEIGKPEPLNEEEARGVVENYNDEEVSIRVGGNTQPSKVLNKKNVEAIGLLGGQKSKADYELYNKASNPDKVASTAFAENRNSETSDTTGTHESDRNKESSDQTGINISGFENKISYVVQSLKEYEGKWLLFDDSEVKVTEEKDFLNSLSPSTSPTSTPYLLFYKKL
Chain of Cytochrome P450 2C9 (Homo sapiens) (P11712 whole entry, looked up): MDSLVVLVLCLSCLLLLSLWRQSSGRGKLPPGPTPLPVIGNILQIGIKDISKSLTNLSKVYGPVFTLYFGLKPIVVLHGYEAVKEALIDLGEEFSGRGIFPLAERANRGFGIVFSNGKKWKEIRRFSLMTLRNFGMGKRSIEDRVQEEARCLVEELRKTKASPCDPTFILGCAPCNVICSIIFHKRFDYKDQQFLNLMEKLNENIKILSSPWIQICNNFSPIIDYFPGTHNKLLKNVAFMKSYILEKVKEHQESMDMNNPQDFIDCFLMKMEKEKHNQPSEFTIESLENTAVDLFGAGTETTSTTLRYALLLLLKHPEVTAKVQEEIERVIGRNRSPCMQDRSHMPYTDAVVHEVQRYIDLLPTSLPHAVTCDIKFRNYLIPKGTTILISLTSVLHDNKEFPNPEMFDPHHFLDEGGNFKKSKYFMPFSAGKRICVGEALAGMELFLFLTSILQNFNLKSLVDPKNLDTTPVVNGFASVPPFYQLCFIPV
Chain of DNA dC->dU-editing enzyme APOBEC-3G (Homo sapiens) (Q9HC16 whole entry, looked up): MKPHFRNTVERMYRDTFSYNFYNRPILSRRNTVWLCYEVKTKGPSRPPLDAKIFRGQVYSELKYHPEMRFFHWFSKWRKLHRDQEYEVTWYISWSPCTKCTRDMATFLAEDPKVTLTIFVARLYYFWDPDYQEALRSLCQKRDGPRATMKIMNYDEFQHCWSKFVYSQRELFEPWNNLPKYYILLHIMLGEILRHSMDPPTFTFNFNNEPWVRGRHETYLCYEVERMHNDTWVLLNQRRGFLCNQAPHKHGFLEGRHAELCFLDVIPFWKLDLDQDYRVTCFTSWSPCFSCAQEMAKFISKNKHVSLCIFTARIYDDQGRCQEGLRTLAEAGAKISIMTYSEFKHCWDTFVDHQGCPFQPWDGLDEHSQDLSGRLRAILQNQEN
Chain of Cytochrome P450 2D6 (Homo sapiens) (P10635 whole entry, looked up): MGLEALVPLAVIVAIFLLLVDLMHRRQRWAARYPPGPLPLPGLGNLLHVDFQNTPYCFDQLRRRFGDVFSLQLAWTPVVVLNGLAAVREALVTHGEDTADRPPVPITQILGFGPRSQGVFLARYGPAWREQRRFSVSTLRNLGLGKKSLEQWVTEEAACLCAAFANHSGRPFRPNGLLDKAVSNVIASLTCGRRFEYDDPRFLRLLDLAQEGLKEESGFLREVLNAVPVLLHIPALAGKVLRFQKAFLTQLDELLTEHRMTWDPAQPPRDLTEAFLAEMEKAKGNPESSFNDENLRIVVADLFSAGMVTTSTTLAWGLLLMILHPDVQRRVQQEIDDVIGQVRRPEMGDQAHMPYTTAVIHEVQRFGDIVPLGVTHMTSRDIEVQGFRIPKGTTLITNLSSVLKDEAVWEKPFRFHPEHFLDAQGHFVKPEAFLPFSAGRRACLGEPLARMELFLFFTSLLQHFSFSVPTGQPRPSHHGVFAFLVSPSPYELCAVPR
Chain of Cytochrome P450 2C19 (Homo sapiens) (P33261 whole entry, looked up): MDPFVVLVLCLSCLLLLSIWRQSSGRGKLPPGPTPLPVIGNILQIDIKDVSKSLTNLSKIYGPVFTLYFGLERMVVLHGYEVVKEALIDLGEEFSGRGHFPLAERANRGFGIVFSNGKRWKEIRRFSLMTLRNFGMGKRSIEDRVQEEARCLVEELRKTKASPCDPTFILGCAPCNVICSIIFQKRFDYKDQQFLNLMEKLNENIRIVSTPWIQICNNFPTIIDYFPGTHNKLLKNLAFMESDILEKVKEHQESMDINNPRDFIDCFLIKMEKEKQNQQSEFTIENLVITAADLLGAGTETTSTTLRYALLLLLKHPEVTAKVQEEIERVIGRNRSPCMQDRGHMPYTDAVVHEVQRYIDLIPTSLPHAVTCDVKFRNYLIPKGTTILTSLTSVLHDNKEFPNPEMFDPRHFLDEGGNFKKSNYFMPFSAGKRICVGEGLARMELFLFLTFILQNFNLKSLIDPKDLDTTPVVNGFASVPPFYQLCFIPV
Chain of 3',5'-cyclic-AMP phosphodiesterase 4B (Homo sapiens) (Q07343 whole entry, looked up): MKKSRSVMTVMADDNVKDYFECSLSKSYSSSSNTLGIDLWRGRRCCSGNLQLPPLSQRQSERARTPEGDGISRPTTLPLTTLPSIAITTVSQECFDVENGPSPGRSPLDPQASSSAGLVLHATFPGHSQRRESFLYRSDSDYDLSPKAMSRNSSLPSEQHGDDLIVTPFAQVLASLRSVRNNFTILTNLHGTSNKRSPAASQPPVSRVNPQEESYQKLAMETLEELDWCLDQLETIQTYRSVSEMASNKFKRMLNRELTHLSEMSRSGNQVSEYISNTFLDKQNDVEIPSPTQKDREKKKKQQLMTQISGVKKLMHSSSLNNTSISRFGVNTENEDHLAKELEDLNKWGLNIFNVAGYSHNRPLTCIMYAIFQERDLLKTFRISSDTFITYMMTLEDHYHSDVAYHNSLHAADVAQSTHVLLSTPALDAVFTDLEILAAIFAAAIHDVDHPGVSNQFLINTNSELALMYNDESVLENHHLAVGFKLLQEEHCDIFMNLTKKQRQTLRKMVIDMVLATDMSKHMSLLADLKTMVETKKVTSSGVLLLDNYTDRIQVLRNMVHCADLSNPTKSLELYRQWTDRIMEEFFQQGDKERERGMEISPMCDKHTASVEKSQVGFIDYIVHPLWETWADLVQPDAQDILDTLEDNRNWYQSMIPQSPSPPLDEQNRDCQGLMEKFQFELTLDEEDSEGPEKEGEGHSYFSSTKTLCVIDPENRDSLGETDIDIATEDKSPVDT

C[C@H]1C[C@H](C)C(=O)[C@@H]([C@H](O)CC2CC(=O)NC(=O)C2)C1
Potency [1]: inactive

CCCN(C/C=C/I)C1CCc2ccc(O)cc2C1 (stereo not drawn)
Potency [2]: inactive
Potency [3]: inactive

C[C@@H]1O[C@H](C[N+](C)(C)C)C[C@@H]1O
Potency [2]: inactive
Potency [3]: inactive

C=CCN1CCC23c4c5ccc(O)c4OC2/C(=N/N=C2\CCC4(O)C6Cc7ccc(O)c8c7C4(CCN6CC=C)C2O8)CCC3(O)C1C5 (stereo not drawn)
Potency [2]: inactive
Potency [3]: inactive

C=C1C([C@@H](O)C[C@H](C)C2O[C@@]3(CCCCO3)CC[C@H]2C)OC2CC[C@@]3(CC[C@@H](/C=C/[C@@H](C)C4CC(C)=C[C@]5(O4)O[C@H](C[C@@](C)(O)C(=O)O)CCC5O)O3)OC2[C@@H]1O (stereo partly drawn)
activity change, negative = inhibition [2]: 0.872% [at 4.99 µM]
activity change, negative = inhibition [3]: -21.6% [at 1.51 µM]

CC1(C)[C@@H](O)C[C@H]2[C@](C)(O)[C@@H]3CC[C@H]4[C@@H](O)[C@@]3(C[C@@H](O)[C@@]21O)C[C@@]4(C)O
Potency [2]: inactive
Potency [3]: inactive

H-YPFVEPI-OH
activity change, negative = inhibition [2]: -10.5% [at 6.83 µM]
activity change, negative = inhibition [3]: -11.8% [at 3.88 µM]

NCC(CS(=O)(=O)O)c1ccc(Cl)cc1 (stereo not drawn)
Potency [2]: inactive
Potency [3]: inactive

C=CCN1C[C@H](C)N([C@H](c2ccc(C(=O)N(CC)CC)cc2)c2cccc(O)c2)C[C@H]1C
Potency [4]: > 46 µM
Potency [5]: > 46 µM
outcome [6]: inactive
Potency [7]: inactive
Potency [8]: 3.98 µM (active)
Potency [9]: inactive
Potency [10]: inactive
Potency [11]: inactive
Potency [2]: inactive
max response [12]: 8.89%

COC[C@H]([C@@H](O)[C@@H](O)C(=O)NCC[C@@H](C)c1nc(/C=C/C[C@H]2OC3(C[C@H](O)[C@H]2C)OC([C@@H](C[C@@H](O)[C@@H](C)[C@@H](O)[C@@H](C)/C=C(C)/C(C)=C/C=C/C(C)=C\C#N)OC)[C@@H](OP(=O)(O)O)C3(C)C)co1)N(C)C (stereo partly drawn)
activity change, negative = inhibition [2]: 9.25% [at 4.99 µM]
activity change, negative = inhibition [3]: 257% [at 1.51 µM]

Fc1ccc(C(OCCN2CCN(C/C=C\c3ccccc3)CC2)c2ccc(F)cc2)cc1
Potency [13]: 31.6 µM (active)
Potency [4]: > 46 µM
Potency [5]: > 46 µM
outcome [6]: inactive
Potency [8]: 7.94 µM (active)
Potency [9]: inactive
Potency [14]: 7.94 µM (active)
Potency [15]: 7.94 µM (active)
Potency [10]: inactive
Potency [11]: inactive
Potency [2]: inactive
Potency [16]: 39.8 µM (active)

CCCCC[C@@H](/C=C/C=C\C/C=C\C/C=C\CCCC(=O)O)OO
activity change, negative = inhibition [2]: 15.4% [at 0.59 µM]
activity change, negative = inhibition [3]: -17.3% [at 0.478 µM]

O=C(O)CCC(CP(=O)(O)O)C(=O)O (stereo not drawn)
Potency [2]: inactive
Potency [3]: inactive
